Compounds without any hit were thinned out: in the full panel of roughly 83,000, 20% have a hit.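 Growth was measured after 48 h exposure to one concentration of compound in 96-well plates. Values under 10 count as active.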 Active and inactive are the calls of the source.
How the values were obtained:
Assay in all cases: NCI-60 one-dose screen, 48 h (100 = growth as untreated, 0 = no growth, -100 = all killed)
Conditions in all cases: 10 µM unless noted
NCI-H23 lung = tested on: NCI-H23 lung
NCI-H226 lung = tested on: NCI-H226 lung
NCI-H322M lung = tested on: NCI-H322M lung
HOP-62 NSCLC = tested on: HOP-62 NSCLC
NCI-H460 lung = tested on: NCI-H460 lung
NCI-H522 lung = tested on: NCI-H522 lung
A549/ATCC NSCLC = tested on: A549/ATCC NSCLC
786-0 renal = tested on: 786-0 renal
DU-145 prostate = tested on: DU-145 prostate
K-562 leukemia = tested on: K-562 leukemia
MALME-3M melanoma = tested on: MALME-3M melanoma
MDA-MB-231 breast = tested on: MDA-MB-231 breast
RXF 393 renal = tested on: RXF 393 renal
SF-268 CNS = tested on: SF-268 CNS
SF-295 CNS = tested on: SF-295 CNS
SF-539 CNS = tested on: SF-539 CNS
UACC-257 melanoma = tested on: UACC-257 melanoma
M14 melanoma = tested on: M14 melanoma

Measured: growth

C[C@@H]1CC2C3CCC4=CC(=O)C=C[C@]4(C)[C@@]3(Cl)[C@@H](O)C[C@]2(C)[C@@]1(OC(=O)c1ccco1)C(=O)CCl (stereo partly drawn)
inactive: NCI-H23 lung 66.5% | NCI-H226 lung 62.8% | NCI-H322M lung 74.3% | HOP-62 NSCLC 94.4% | NCI-H460 lung 62.1% | NCI-H522 lung 73.9% | A549/ATCC NSCLC 33.6% | 786-0 renal 80.5% | DU-145 prostate 79% | K-562 leukemia 56.7% | MALME-3M melanoma 87.7% | MDA-MB-231 breast 72.2% | RXF 393 renal 77.7% | SF-268 CNS 53.7% | SF-295 CNS 64.4% | SF-539 CNS 53% | UACC-257 melanoma 96.4% | M14 melanoma 82%

COc1ccccc1CNCCCN1C(=O)c2ccc3c4c(ccc(c24)C1=O)C(=O)N(CCCNCCCN)C3=O
inactive: NCI-H226 lung 38.7% | HOP-62 NSCLC 11.6% | 786-0 renal 11% | MDA-MB-231 breast 12.2% | SF-295 CNS 14.5%
active: NCI-H23 lung -63.4% | NCI-H322M lung 1.95% | NCI-H460 lung -26.5% | NCI-H522 lung -75.6% | A549/ATCC NSCLC 9.81% | DU-145 prostate -1.55% | MALME-3M melanoma -41.9% | RXF 393 renal -36.9% | SF-268 CNS -0.397% | SF-539 CNS 8.47% | UACC-257 melanoma -74.4% | M14 melanoma -44.1%

C#Cc1cccc(Nc2nc3cc([N+](=O)[O-])ccc3nc2Nc2ccc(O)cc2)c1
active: NCI-H23 lung 9.92% | NCI-H460 lung -24% | NCI-H522 lung -53.6% | 786-0 renal -11.7% | K-562 leukemia -30% | MDA-MB-231 breast -48.2% | SF-295 CNS 1.66% | M14 melanoma -52.5%
inactive: NCI-H226 lung 50.3% | NCI-H322M lung 16.8% | HOP-62 NSCLC 21.4% | A549/ATCC NSCLC 11.3% | DU-145 prostate 23.3% | MALME-3M melanoma 51.2% | RXF 393 renal 54.8% | SF-268 CNS 27.3% | SF-539 CNS 21.8% | UACC-257 melanoma 25.9%

CN(C)c1nc(-c2cccs2)n2nc(-c3ccc(Cl)cc3)cc2n1
inactive: NCI-H23 lung 61.9% | NCI-H322M lung 11.8% | NCI-H522 lung 39.9% | A549/ATCC NSCLC 10.9% | DU-145 prostate 72.2% | K-562 leukemia 73.7% | MALME-3M melanoma 57.6% | MDA-MB-231 breast 19.3% | RXF 393 renal 13.3% | SF-268 CNS 55% | SF-539 CNS 47.5% | UACC-257 melanoma 79.6% | M14 melanoma 61.4%
active: NCI-H226 lung -25.5% | HOP-62 NSCLC -39.5% | NCI-H460 lung -1.56% | 786-0 renal -40.7% | SF-295 CNS -5.01%

c1ccc(-c2nnn(-c3ccccc3)n2)cc1
inactive: NCI-H23 lung 105% | NCI-H226 lung 91.4% | NCI-H322M lung 100% | HOP-62 NSCLC 95.8% | NCI-H460 lung 114% | NCI-H522 lung 89.7% | A549/ATCC NSCLC 99.7% | 786-0 renal 104% | DU-145 prostate 127% | K-562 leukemia 89.1% | MALME-3M melanoma 115% | MDA-MB-231 breast 84.6% | RXF 393 renal 102% | SF-268 CNS 109% | SF-295 CNS 106% | SF-539 CNS 105% | UACC-257 melanoma 103% | M14 melanoma 109%

COc1ccc(-c2nc3c(c(-c4ccc(Cl)cc4)nn3-c3ccccc3)c(-c3ccc(O)cc3)c2C#N)cc1
inactive: NCI-H23 lung 52.8% | NCI-H226 lung 70.6% | NCI-H322M lung 75.5% | HOP-62 NSCLC 57.5% | NCI-H460 lung 14.1% | NCI-H522 lung 58.3% | A549/ATCC NSCLC 41.2% | DU-145 prostate 51.6% | K-562 leukemia 10.8% | MALME-3M melanoma 62.6% | MDA-MB-231 breast 65.6% | SF-268 CNS 46.1% | SF-539 CNS 27.6% | UACC-257 melanoma 65.4% | M14 melanoma 45.9%
active: 786-0 renal 9.2% | RXF 393 renal -12.7% | SF-295 CNS -6.26%

CN(C)CCNC(=O)n1cc(-c2ccncc2)c(-c2cc(O)cc(Cl)c2)n1
inactive: NCI-H23 lung 108% | NCI-H226 lung 102% | NCI-H322M lung 128% | HOP-62 NSCLC 98.2% | NCI-H460 lung 93.5% | NCI-H522 lung 115% | A549/ATCC NSCLC 107% | 786-0 renal 81.4% | DU-145 prostate 102% | K-562 leukemia 74.8% | MDA-MB-231 breast 88.6% | RXF 393 renal 84.4% | SF-268 CNS 96.8% | SF-295 CNS 117% | SF-539 CNS 82.5% | UACC-257 melanoma 40.6% | M14 melanoma 27.6%
active: MALME-3M melanoma 6.11%

CCOc1cc(/C=N\NC(=O)C[N+](C)(C)C)ccc1O
inactive: NCI-H23 lung 104% | NCI-H226 lung 97.5% | NCI-H322M lung 123% | HOP-62 NSCLC 115% | NCI-H460 lung 114% | NCI-H522 lung 104% | A549/ATCC NSCLC 105% | 786-0 renal 113% | DU-145 prostate 116% | K-562 leukemia 73.4% | MALME-3M melanoma 115% | MDA-MB-231 breast 127% | RXF 393 renal 120% | SF-268 CNS 109% | SF-295 CNS 111% | SF-539 CNS 120% | UACC-257 melanoma 112% | M14 melanoma 118%
